Results published in PubChem BioAssay (NCATS).
A number with no mark means an inactive call. How the calls were made is not given here.

What follows are compounds tested on HIV-1 nucleocapsid protein NCp7 (binding to TG oligonucleotide) (assay: HIV Nucleocapsid (AID 346;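 further: potency is for inhibitors that block NC binding and lower polarization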)). Settings: HIV-1 NC / fluorescein-TGTGTGTG probe, fluorescence polarization.
Outline: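 Reagents dispensed (10 nM TG4xF, 100 nM HIV-1 NC), plates spun, compounds pin-transferred, then incubated 1 hr at room temperature before FP imaging. Buffer: Hepes pH 7.5, 250mM NaCl, 1uM ZnCl2, 100 uM TCEP, 5 mM 2-mercaptoethanol.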
Potency means the concentration at half of the fitted maximal effect.

With `COc1cccc(Cn2c(=O)c(-c3ccc(Cl)cc3)nc3cnc(N4CCOCC4)nc32)c1` as the compound, how does the Potency read?
Its Potency is over 20 µM.

For `CN1CCN(c2ncc3nc(-c4cccc(C#N)c4)c(=O)n(CCc4ccccc4)c3n2)CC1`, which Potency is on record?
The Potency was over 20 µM.

How did the Potency turn out when `COCCNc1cc(-c2ccccc2C)ncn1` was run?
The Potency was over 20 µM.

How did the Potency turn out when `COc1ccc(CNc2nc(-c3ccoc3)nc3ccccc23)c(OC)c1` was run?
Its Potency is over 20 µM.

Which Potency does the source give for `CS(=O)(=O)N1CCC2(CC1)CN(Cc1nccs1)C2` here?
The Potency was over 20 µM.

For `Cn1cccc1C(=O)N1CCC2(CCCN(C(=O)Nc3cccc(C#N)c3)C2)CC1`, which Potency is on record?
The Potency was over 20 µM.

For `COc1ccccc1CNc1ncncc1-c1ccccc1C(F)(F)F`, which Potency is on record?
Its Potency is over 20 µM.

With `CC(C)NC(=O)N1CCCC2(CCN(C(=O)c3ccncc3)CC2)C1` as the compound, how does the Potency read?
Its Potency is over 20 µM.

Which Potency does the source give for `COC(=O)N1CCC[C@@]2(CCN(c3ncccn3)C2)C1` here?
The Potency was over 20 µM.

For `O=C(Nc1ccccc1)N1CC2(CCN(C(=O)c3ccco3)CC2)C1`, which Potency is on record?
Its Potency is over 20 µM.

Which Potency does the source give for `O=c1c(-c2ccccc2)nc2cnc(N3CCNCC3)nc2n1C1CC1` here?
Its Potency is over 20 µM.

With `COc1ccc(-n2c(=O)c(-c3ccccc3)nc3cncnc32)cc1` as the compound, how does the Potency read?
Its Potency is over 20 µM.

How did the Potency turn out when `CC(C)CN1CC[C@@]2(CCCN(C(=O)c3cc(C(F)(F)F)cc(C(F)(F)F)c3)C2)C1` was run?
The Potency was over 20 µM.

With `COCCn1c(=O)c(-c2cn(C)c3ccccc23)nc2cnc(N3CCOCC3)nc21` as the compound, how does the Potency read?
Its Potency is over 20 µM.

With `Clc1ccccc1-c1nccc(-n2ccnc2)n1` as the compound, how does the Potency read?
Its Potency is over 20 µM.

How did the Potency turn out when `COCC(=O)N1CCC2(CCCN(Cc3ccccc3OC)C2)CC1` was run?
Its Potency is over 20 µM.

How did the Potency turn out when `Cc1cccc(CNc2ncncc2-c2cccc(NS(C)(=O)=O)c2)c1` was run?
Its Potency is over 20 µM.

How did the Potency turn out when `COCCNc1nc(-c2ccccc2Cl)nc2ccccc12` was run?
Its Potency is over 20 µM.

For `COc1cccc(-c2cc(NCCc3c[nH]c4ccc(OC)cc34)ncn2)c1`, which Potency is on record?
Its Potency is over 20 µM.

`O=C(c1cccc(F)c1)N1CCC[C@@]2(CCN(c3ccccn3)C2)C1` was tested. Which Potency did it give?
The Potency was over 20 µM.

`FC(F)(F)c1ccccc1-c1nccc(NCc2ccccc2)n1` was tested. Which Potency did it give?
Its Potency is over 20 µM.

For `COCCn1c(=O)c(-c2cn(C)c3ccccc23)nc2cncnc21`, which Potency is on record?
The Potency was 11.9 µM.

`FC(F)(F)c1cc(CN2CC3(CCNCC3)C2)cc(C(F)(F)F)c1` was tested. Which Potency did it give?
The Potency was over 20 µM.

With `CN(C)C(=O)c1ccc(-c2nc(NC3CCNCC3)c3ccccc3n2)cc1` as the compound, how does the Potency read?
Its Potency is over 20 µM.

Which Potency does the source give for `COc1cccc(-c2ccc3ncnc(NC4CC4)c3c2)c1` here?
Its Potency is over 20 µM.

Which Potency does the source give for `COc1ccc(-n2c(=O)cnc3cnc(N4CCOCC4)nc32)cc1` here?
The Potency was over 20 µM.

`COc1ccc2[nH]cc(CCNc3nc(-c4cccnc4)nc4ccccc34)c2c1` was tested. Which Potency did it give?
Its Potency is over 20 µM.

With `COCCn1c(=O)c(-c2ccc(F)cc2)nc2cnc(OC)nc21` as the compound, how does the Potency read?
The Potency was over 20 µM.

Which Potency does the source give for `Cc1noc(C)c1-c1ccc2ncnc(NC3CC3)c2c1` here?
The Potency was over 20 µM.

With `O=C(c1csnn1)N1CCC2(CC1)CN(Cc1cc(C(F)(F)F)cc(C(F)(F)F)c1)C2` as the compound, how does the Potency read?
Its Potency is over 20 µM.

How did the Potency turn out when `Fc1ccc(Nc2ncnc3ccc(-c4ccoc4)cc23)cc1` was run?
Its Potency is over 20 µM.

`Cc1nc2cnc(N(C)C)nc2n(C)c1=O` was tested. Which Potency did it give?
Its Potency is over 20 µM.

How did the Potency turn out when `Cn1c(=O)c(-c2ccc(Cl)cc2)nc2cnc(Oc3ccccc3)nc21` was run?
Its Potency is over 20 µM.

How did the Potency turn out when `Cn1c(=O)c(-c2cccc(Cl)c2)nc2cncnc21` was run?
Its Potency is over 20 µM.

For `CC(=O)N1CCC[C@@]2(CCN(Cc3ccc(C#N)cc3)C2)C1`, which Potency is on record?
The Potency was over 20 µM.

Which Potency does the source give for `Cc1ccccc1-c1cc(N2CCN(C)CC2)ncn1` here?
Its Potency is over 20 µM.

`Cc1ccccc1-c1cc(N2CCNCC2)ncn1` was tested. Which Potency did it give?
Its Potency is over 20 µM.

For `CC(=O)NCCNc1ncncc1-c1ccccc1CN(C)C`, which Potency is on record?
Its Potency is over 20 µM.

Which Potency does the source give for `COCCn1c(=O)c(-c2ccc(Cl)cc2)nc2cncnc21` here?
Its Potency is over 20 µM.

With `O=C(Nc1cccc(F)c1)N1CC2(CCN(C(=O)c3ccco3)CC2)C1` as the compound, how does the Potency read?
Its Potency is over 20 µM.
